Neddyl block = cullin neddylation inhibition; P61081+Q13564; TR-FRET cullin neddylation, biochemical; calls only at 25 µM; 360,000 tested, 0.58% active; in the data active means inhibition above about 36%
Rin1-Abl PPI inh = blocks binding of human Rin1 to Abl | inhibition, % at 7.35 µM | 360,000 tested, 0.4% active | P00519+Q13671 | TR-FRET Rin1/Abl binding, biochemical; in the data active means inhibition above about 5%, passing the limit was not always enough
MBD2 inh = MBD2-methylated oligo binding inhibition; Q9UBB5; TR-FRET, MBD2 binding to methylated oligonucleotide; inhibition, % at 4.4 µM; 370,000 tested, 0.31% active; AID 686964; in the data active means inhibition above about 13%
LEDGF integ inh = blocks HIV-1 LEDGF/p75-dependent DNA integration | 370,000 tested, 0.64% active | inhibition, % at 3.7 µM | TR-FRET IN-LEDGF/p75 DNA integration, Eu/Cy5;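 active means inhibition above the screen-wide mean plus 3 SD, cut at about 13% in these data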;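 further: signal is the Cy5 over europium emission ratio at 671 and 618 nm; 0% = plate median of compound wells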
UHRF1 binding = blocks human UHRF1 binding to methylated DNA; Q96T88; UHRF1 binding to methylated oligo, TR-FRET; inhibition, % at 4.4 µM; 370,000 tested, 0.75% active; AID 687016; in the data active means inhibition above about 21%;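 further: UHRF1 SRA domain binding a hemimethylated CpG hairpin DNA probe; 0% = median of test compound wells and 100% = reference inhibitor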
proKLK7 act = activators of human kallikrein-7 zymogen; P49862; purified proKLK7, EDANS-DABCYL substrate fluorescence; 100% is mature enzyme control, 0% vehicle; activation, % at 7 µM; 370,000 tested, 0.9% active; AID 652039;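 active means activation above the mean of all tested compounds plus 3 SD, computed per campaign excluding outliers beyond control limits, cut at about 13% in these data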
Neddyl conf = cullin neddylation inhibition, confirmation; shares compounds with Neddyl block; TR-FRET cullin neddylation biochemical assay; calls only at 25 µM; 1,800 tested, 13% active; in the data active means inhibition above about 40%;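 further: neddylation substrate is the cullin 1 ring ligase complex with SKP2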
Numbers without * were called inactive; i = inactive; x = no result shown; + = active, no number. This is a sample that favours compounds with a hit; in the whole collection about 3.1% have one here.

SMILES	Neddyl block	Rin1-Abl PPI inh	MBD2 inh	LEDGF integ inh	UHRF1 binding	proKLK7 act	Neddyl conf
CCn1c(=O)c(-c2ccccc2)c(O)c2ccccc21	+	-4.8	-6.1	1.3	-1.1	1.9	+
CCc1cc2c3c(c(=O)oc2cc1OC(C)C(=O)O)CCCC3 (stereo not drawn)	x	1.3	3.4	1.4	0.8	4.7	x
O=C(Nc1ccc(C(O)(C(F)(F)F)C(F)(F)F)cc1)c1ccc(F)cc1Cl	x	x	-2.6	1.9	4.8	x	x
COC(=O)[C@]1(C)N[C@H](CN(C)S(=O)(=O)c2ccc(F)cc2)[C@@H]2C(=O)N(Cc3ccccc3)C(=O)[C@@H]21	i	x	-6.2	0.6	0.8	0.2	x
COc1ccc(C(=O)Cn2c(=O)c(CCC(=O)O)nn3c4ccccc4nc23)cc1OC	+	-0.2	-2.0	7.9	0.3	0.5	+
CC(C)NCC(O)COCCOc1ccc(Cl)cc1 (stereo not drawn)	+	-1.1	-3.0	-1.7	4.0	0.1	i
COc1ccc(CCC(=O)NC2CCCc3ccccc32)cc1OC (stereo not drawn)	i	-2.3	2.6	-1.4	-1.9	-0.5	x
c1ccc(CCn2cccc2)nc1	i	2.5	2.8	-4.4	2.4	-0.4	x
O=C1c2ccc(-c3ccc4c(c3)C(=O)N(CCCO)C4=O)cc2C(=O)N1CCCO	+	-3.1	-1.1	3.2	0.3	-2.6	i
CC1CN(C(=O)COC(=O)c2ccc(Cl)nc2)CC(C)O1 (stereo not drawn)	i	0.5	0.9	3.1	-0.7	0.0	x
O=C(NCCCc1ccccc1)[C@H](Cc1c[nH]c2ccccc12)NC1(C(=O)NCCc2c[nH]c3ccccc23)CCOCC1	x	x	-1.1	3.5	-1.4	x	x
Cc1ccc(-n2nnnc2SCC(=O)N2Cc3ccccc3CC2C(=O)O)cc1 (stereo not drawn)	i	-3.7	-3.9	-6.2	3.2	-0.3	x
COc1ccc2ccc(=O)oc2c1	x	-5.6	0.6	-3.6	0.0	-0.7	x
O=C(CN1c2cccc3cccc(c23)S1(=O)=O)N1CCOCC1	+	-2.6	-5.1	-2.4	-2.1	11.7	x
CC1CCCC(C)N1C(=O)CN1c2cccc3cccc(c23)S1(=O)=O (stereo not drawn)	+	-0.8	-1.9	-5.0	-4.9	6.8	+
Cc1ccc2nc(NCCCN3CCOCC3)c(C=NCCCN3CCOCC3)c(=O)n2c1	+	-1.6	-1.3	-1.6	-5.2	0.1	i
Cc1ccc(S(=O)(=O)Nc2ccccc2NS(=O)(=O)c2ccc(C)cc2)cc1	i	-0.9	-1.6	2.5	-0.9	0.7	x
CCN(CC)CCCN(Cc1cc2cc3c(cc2[nH]c1=O)OCO3)C(=S)NCc1ccco1	+	-1.5	-1.2	2.7	-1.5	2.1	i
COc1ccc(-c2cc(C(=O)Nc3ccc(OC)c(OC)c3)no2)cc1	+	1.9	-3.8	1.8	0.1	-0.4	i
Cc1ccn2cc(C(=O)Nc3ccc4c(c3)OCCO4)nc2c1	i	2.0	2.5	0.0	-2.1	0.8	x
CCN(CC)c1ccc(S(=O)(=O)N2CCOCC2)cc1NC(=O)COC(=O)/C=C/c1ccc(O)c(OC)c1	+	-5.3	-1.2	0.3	-2.3	-2.2	i
Cc1ccc(C2CC(=O)Oc3cc(C)c(Br)c(C)c32)cc1 (stereo not drawn)	i	-3.4	6.2	7.5	13.8	0.6	x
CCOc1cc(C2C3=C(CCCC3=O)N(CC(=O)O)C3=C2C(=O)CCC3)ccc1OC	i	3.0	-1.3	-6.6	0.4	0.2	x
Cc1cc(=O)oc2cc(OC(C)C)ccc12	x	-3.7	-3.9	4.8	-2.0	2.2	x
C#CCOc1ccc(C2C(C#N)=C(N)Oc3cc(O)ccc32)cc1 (stereo not drawn)	+	-1.8	1.3	-0.6	1.8	-0.1	i
COc1cc(-c2cc3nc(C)c(C)c(=O)n3[nH]2)cc(OC)c1OC	+	-1.3	9.6	-1.4	7.4	-10.8	i
Nc1ccc(C(=O)N/N=C/c2cn(Cc3ccccc3)c3ccccc23)cc1	+	0.6	1.7	5.7	-2.8	0.4	i
COc1ccc(-n2cc(CNCc3cccnc3)c(-c3cccc(F)c3)n2)cc1	+	2.1	1.3	-0.3	-1.6	0.1	+
